These results are taken from publication PMC8384837, “Expanding the binding specificity for RNA recognition by a PUF domain”.

Common to all, as to experiment: yeast three-hybrid, YBZ-1, SC-Leu-His + 0.5 mM 3-AT, 4 days
Common to all, as to conditions: tags: N-Gal4 AD-HA kept; label: inside an RPR1-promoter hybrid RNA with tandem MS2 sites; ssRNA

One assay deals with PUM1 PUF domain R4-DWT (Homo sapiens, UniProt Q14671 828-1176, N971D;H972W;Q975T). The essentials: (§1)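 The interaction score is the log change in variant frequency from input to selection. Scores were computed in log2 with a pseudocount of 1 for absent variants, using Illumina sequencing of PCR-amplified repeat regions. The input came from four days on SC-Leu and the selection from four days on SC-Leu-His + 0.5 mM 3-AT. The cells were strain YBZ-1 (LexA–MS2 coat fusion, HIS3 reporter) co-expressing Pumilio-1 PUF domain libraries and matching RNA elements from a centromeric plasmid.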

The next assay deals with PUM1 PUF domain R3-LFE (Homo sapiens, UniProt Q14671 828-1176, C935L;R936F;Q939E). The essentials: as §1
Another assay addresses PUM1 PUF domain R3-API (Homo sapiens, UniProt Q14671 828-1176, C935A;R936P;Q939I). The essentials:
as §1

In a further assay the target is PUM1 PUF domain R3-SNF (Homo sapiens, UniProt Q14671 828-1176, C935S;R936N;Q939F). The essentials: as §1
Another assay addresses T1, PUM1 PUF domain R6-VWC (Homo sapiens, UniProt Q14671 828-1176, N1043V;Y1044W;Q1047C).
T1 sequence: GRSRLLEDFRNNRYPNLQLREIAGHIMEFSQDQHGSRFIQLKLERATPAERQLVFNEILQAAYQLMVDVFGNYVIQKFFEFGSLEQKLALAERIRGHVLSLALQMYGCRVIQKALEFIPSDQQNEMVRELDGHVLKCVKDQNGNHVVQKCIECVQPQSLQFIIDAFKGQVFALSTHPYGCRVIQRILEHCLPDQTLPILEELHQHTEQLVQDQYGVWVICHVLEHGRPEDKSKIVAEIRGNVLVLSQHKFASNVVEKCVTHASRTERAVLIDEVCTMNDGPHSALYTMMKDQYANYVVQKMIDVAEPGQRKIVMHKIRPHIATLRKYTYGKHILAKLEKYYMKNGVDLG
The essentials: as §1

A further assay has as its target PUM1 PUF domain R5-LHC (Homo sapiens, UniProt Q14671 828-1176, C1007L;R1008H;Q1011C). The essentials:
as §1

In another assay the target is T2, PUM1 PUF domain R6-GFR (Homo sapiens, UniProt Q14671 828-1176, N1043G;Y1044F;Q1047R).
T2 sequence: T1 sequence with V216G, W217F, C220R
The essentials:
as §1

A further assay has as its target PUM1 PUF domain R8-KHR (Homo sapiens, UniProt Q14671 828-1176, N1122K;Y1123H;Q1126R). The essentials:
as §1

Another assay has as its target PUM1 PUF domain R4-PWQ (Homo sapiens, UniProt Q14671 828-1176, N971P;H972W). The essentials: as §1
In the next assay the target is PUM1 PUF domain R4-FNG (Homo sapiens, UniProt Q14671 828-1176, N971F;H972N;Q975G). The essentials: as §1
Another assay has as its target PUM1 PUF domain R4-RHI (Homo sapiens, UniProt Q14671 828-1176, N971R;Q975I). The essentials: as §1
In the next assay the target is PUM1 PUF domain R7-TRR (Homo sapiens, UniProt Q14671 828-1176, S1079T;N1080R;E1083R). The essentials: as §1
A further assay concerns the target PUM1 PUF domain R2-RRA (Homo sapiens, UniProt Q14671 828-1176, N899R;Y900R;Q903A). The essentials: as §1
The next assay concerns the target PUM1 PUF domain R5-LNS (Homo sapiens, UniProt Q14671 828-1176, C1007L;R1008N;Q1011S). The essentials:
as §1

Another assay addresses PUM1 PUF domain R1-KTQ (Homo sapiens, UniProt Q14671 828-1176, S863K;R864T). The essentials:
as §1

In the next assay the target is PUM1 PUF domain R1-KAN (Homo sapiens, UniProt Q14671 828-1176, S863K;R864A;Q867N). The essentials:
as §1

For the next assay, the target named is PUM1 PUF domain R3-RQS (Homo sapiens, UniProt Q14671 828-1176, C935R;R936Q;Q939S). The essentials: as §1
The target of the next assay is PUM1 PUF domain R1-QLR (Homo sapiens, UniProt Q14671 828-1176, S863Q;R864L;Q867R). The essentials: as §1
In another assay the target is PUM1 PUF domain R8-RFD (Homo sapiens, UniProt Q14671 828-1176, N1122R;Y1123F;Q1126D). The essentials:
as §1

For another assay, the target named is T3, PUM1 PUF domain R6-LFA (Homo sapiens, UniProt Q14671 828-1176, N1043L;Y1044F;Q1047A).
T3 sequence: T1 sequence with V216L, W217F, C220A
The essentials:
as §1

Residue numbers refer to the chain shown, from its start.

With “GGCUAGAACUAGUGGAUCCCCCGGCGCCCGGCGGCUCGAGCCCGGGUAAGUGUAAAUAGUCUGCAUGCCGCCGGGCGCCAUGCCUGCAGGUCGACUCUAGAAAACAUG”, the binding signal in the assay with PUM1 PUF domain R4-DWT was 6.18 log2 enrichment (interaction score); with PUM1 PUF domain R3-LFE, 3.02 log2 enrichment (interaction score); with PUM1 PUF domain R3-API it was 3.13 log2 enrichment (interaction score); with PUM1 PUF domain R3-SNF, 2.65 log2 enrichment (interaction score); with PUM1 PUF domain R6-VWC, 3.32 log2 enrichment (interaction score); with PUM1 PUF domain R5-LHC, 2.44 log2 enrichment (interaction score). In addition, the binding signal with PUM1 PUF domain R6-GFR was 4.38 log2 enrichment (interaction score); with PUM1 PUF domain R8-KHR it was 2.92 log2 enrichment (interaction score).

Regarding “GGCUAGAACUAGUGGAUCCCCCGGCGCCCGGCGGCUCGAGCCCGGGUAAGUGUAUAUAGUCUGCAUGCCGCCGGGCGCCAUGCCUGCAGGUCGACUCUAGAAAACAUG”, the binding signal with PUM1 PUF domain R4-PWQ is 5.05 log2 enrichment (interaction score); with PUM1 PUF domain R4-FNG it was 4.34 log2 enrichment (interaction score); with PUM1 PUF domain R4-RHI it was 3.1 log2 enrichment (interaction score).

For the sequence “GGCUAGAACUAGUGGAUCCCCCGGCGCCCGGCGGCUCGAGCCCGGGUAAGUCUAAAUAGUCUGCAUGCCGCCGGGCGCCAUGCCUGCAGGUCGACUCUAGAAAACAUG”, the binding signal with PUM1 PUF domain R7-TRR was 3.35 log2 enrichment (interaction score).

Turning to “GGCUAGAACUAGUGGAUCCCCCGGCGCCCGGCGGCUCGAGCCCGGGUAAGUGUAAAGAGUCUGCAUGCCGCCGGGCGCCAUGCCUGCAGGUCGACUCUAGAAAACAUG”, the binding signal in the assay with PUM1 PUF domain R2-RRA was 2.69 log2 enrichment (interaction score).

In the case of “GGCUAGAACUAGUGGAUCCCCCGGCGCCCGGCGGCUCGAGCCCGGGUAAGUGUUAAUAGUCUGCAUGCCGCCGGGCGCCAUGCCUGCAGGUCGACUCUAGAAAACAUG”, the binding signal with PUM1 PUF domain R5-LNS is 4.81 log2 enrichment (interaction score).

Consider “GGCUAGAACUAGUGGAUCCCCCGGCGCCCGGCGGCUCGAGCCCGGGUAAGUGUAAAUUGUCUGCAUGCCGCCGGGCGCCAUGCCUGCAGGUCGACUCUAGAAAACAUG”, for which, in the assay with PUM1 PUF domain R1-KTQ, the binding signal was 5.82 log2 enrichment (interaction score).

As for “GGCUAGAACUAGUGGAUCCCCCGGCGCCCGGCGGCUCGAGCCCGGGUAAGUGUAAAUGGUCUGCAUGCCGCCGGGCGCCAUGCCUGCAGGUCGACUCUAGAAAACAUG”, the binding signal with PUM1 PUF domain R1-KAN was 2.46 log2 enrichment (interaction score).

For “GGCUAGAACUAGUGGAUCCCCCGGCGCCCGGCGGCUCGAGCCCGGGUAAGUGCAAAUAGUCUGCAUGCCGCCGGGCGCCAUGCCUGCAGGUCGACUCUAGAAAACAUG”, in the assay with PUM1 PUF domain R6-GFR, the binding signal is 6.98 log2 enrichment (interaction score).

In the case of “GGCUAGAACUAGUGGAUCCCCCGGCGCCCGGCGGCUCGAGCCCGGGUAAGUGUAAUUAGUCUGCAUGCCGCCGGGCGCCAUGCCUGCAGGUCGACUCUAGAAAACAUG”, the binding signal is 1.57 log2 enrichment (interaction score) in the assay with PUM1 PUF domain R3-LFE and 4.09 log2 enrichment (interaction score) in the assay with PUM1 PUF domain R3-RQS.

As for “GGCUAGAACUAGUGGAUCCCCCGGCGCCCGGCGGCUCGAGCCCGGGUAAGUGUAAAUCGUCUGCAUGCCGCCGGGCGCCAUGCCUGCAGGUCGACUCUAGAAAACAUG”, the binding signal with PUM1 PUF domain R1-QLR is 4.6 log2 enrichment (interaction score).

In the case of “GGCUAGAACUAGUGGAUCCCCCGGCGCCCGGCGGCUCGAGCCCGGGUAAGCGUAAAUAGUCUGCAUGCCGCCGGGCGCCAUGCCUGCAGGUCGACUCUAGAAAACAUG”, the binding signal with PUM1 PUF domain R8-RFD was 4.38 log2 enrichment (interaction score); in the assay with PUM1 PUF domain R8-KHR, 6.43 log2 enrichment (interaction score).

For “GGCUAGAACUAGUGGAUCCCCCGGCGCCCGGCGGCUCGAGCCCGGGUAAGUGAAAAUAGUCUGCAUGCCGCCGGGCGCCAUGCCUGCAGGUCGACUCUAGAAAACAUG”, the binding signal with PUM1 PUF domain R6-LFA is 6.15 log2 enrichment (interaction score).
